Measured values published in PubChem BioAssay (EPA / NIEHS).
Calls of active or inactive are those of the source. The calls were made as follows: active = hit-call score of the fitted dose curve at least 0.9, where 1 is the maximum; inactive = score below 0.9.

target: Paired box protein Pax-6 (Homo sapiens) (UniProt P26367); test: ATG_Pax6_CIS: Attagene CIS-FACTORIAL HepG2 Assay for human Paired Box 6 (PAX6) (AID 2282956); conditions: HepG2 CIS-FACTORIAL PAX6 reporter transcription, RNA readout; actives raise or lower the signal
Sequence (P26367 whole entry, looked up): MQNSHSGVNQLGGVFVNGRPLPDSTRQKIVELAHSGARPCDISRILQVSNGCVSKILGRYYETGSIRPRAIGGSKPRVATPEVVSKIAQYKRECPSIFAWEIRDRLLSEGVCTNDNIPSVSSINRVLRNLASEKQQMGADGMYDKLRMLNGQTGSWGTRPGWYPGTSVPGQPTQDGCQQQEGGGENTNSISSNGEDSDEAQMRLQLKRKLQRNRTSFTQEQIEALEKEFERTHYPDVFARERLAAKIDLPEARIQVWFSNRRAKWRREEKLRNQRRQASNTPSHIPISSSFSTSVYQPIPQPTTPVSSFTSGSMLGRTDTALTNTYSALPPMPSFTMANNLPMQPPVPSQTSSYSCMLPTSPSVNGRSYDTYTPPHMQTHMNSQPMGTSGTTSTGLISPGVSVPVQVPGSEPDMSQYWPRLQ
In short: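 Fluorescent RT-PCR products separated by capillary electrophoresis report PAX6-linked promoter mRNA in HepG2 cells 24 h post-dose. Curves fitted bidirectionally, DMSO as negative control.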

SMILES | outcome
CCCCNC(=O)NS(=O)(=O)c1ccc(N)cc1 | inactive
CCOC(=O)c1ccccc1OC | inactive
CCCCCCCCCCN | inactive
CC(C)(CO)[N+](=O)[O-] | inactive
CC1(C)C(=O)N(Br)C(=O)N1Cl | inactive
COc1ccc(O)cc1 | inactive
CC(=O)Nc1ccc(CC(=O)O)cc1 | inactive
CC(C)C1CCC(O)CC1 (centres undefined) | inactive
C=C(C)C(=O)O | inactive
CCCCCNCCCCC | inactive
COc1cc(C=O)ccc1OC(=O)C(C)C | inactive
O=C[C@H](O)[C@H](O)[C@H](O)CO | inactive
CCCCOCCOCCOCCOCCO | inactive
C=C[Si](OCC)(OCC)OCC | inactive
CCCCCCOC(=O)CCCCC | inactive
COC(C)CCO (centres undefined) | inactive
OCCOc1cccc(OCCO)c1 | inactive
C=C(C)[C@@H]1CC[C@@H](C)C[C@@H]1O | inactive
CCCCCCCCCCCCN(CCCCCCCCCCCC)CCCCCCCCCCCC | inactive

SMILES | outcome
Cc1ccc(C(C)C)cc1O | inactive
CC(=O)[O][Al][O]C(C)=O | inactive
CCCCCCCCCCCCCCCC(=O)O | inactive
CC(=O)c1c(C)cc(C(C)(C)C)cc1C | inactive
CCCCCCCCCCCCCCCC(=O)OC[C@H](O)[C@H]1OC(=O)C(O)=C1O | inactive
C=C(C)C(=O)O[C@H]1C[C@@H]2CC[C@@]1(C)C2(C)C | inactive
CCCCCOC(=O)CCC | inactive
Nc1nc2ccc([N+](=O)[O-])cc2s1 | inactive
CCCCCCCCCCCCCOS(=O)(=O)O | inactive
CCCCN | inactive
CC(C)=CCO | inactive
NCCCCCCN | inactive
C=C(C)C(=O)Nc1ccc(Cl)c(Cl)c1 | inactive
O=S(=O)(O)NC1CCCCC1 | inactive
CC(C)C(C)(C)C(C)(C)C(C)(C)S | inactive
C=C(C)C1CCC(C)CC1O (centres undefined) | inactive
CC(C)[C@@H]1CC[C@@H](C)CC1=O | inactive
CCCCCC(CO)CCC (centres undefined) | inactive
O=c1[nH]c(=O)n([C@H]2CCCO2)cc1F | inactive

tested on: not listed separately; test: ATG_PXRE_CIS: Attagene CIS-FACTORIAL HepG2 Assay for human Pregnane X Receptor Element (PXRE) (AID 2282957); conditions: HepG2 Attagene CIS-FACTORIAL PXRE reporter, mRNA; actives raise or lower the signal
In short: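 Using HepG2 transfected with multiple reporter transcription units, endogenous factor-driven transcription was scored as reporter mRNA after 24 h exposure.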

SMILES | outcome | AC50
CCCCNC(=O)NS(=O)(=O)c1ccc(N)cc1 | inactive | –
CCOC(=O)c1ccccc1OC | – | 54 µM (active)
CC(C)(CO)[N+](=O)[O-] | inactive | –
CC1(C)C(=O)N(Br)C(=O)N1Cl | – | 67.5 µM (active)
COc1ccc(O)cc1 | – | 57.5 µM (active)
CC(=O)Nc1ccc(CC(=O)O)cc1 | inactive | –
CC(C)C1CCC(O)CC1 (centres undefined) | inactive | –
C=C(C)C(=O)O | inactive | –
CCCCCNCCCCC | – | 59.4 µM (active)
O=C[C@H](O)[C@H](O)[C@H](O)CO | inactive | –
C=C[Si](OCC)(OCC)OCC | – | 5.48 µM (active)
CCCCCCOC(=O)CCCCC | inactive | –
COC(C)CCO (centres undefined) | – | 26.6 µM (active)
OCCOc1cccc(OCCO)c1 | inactive | –
C=C(C)[C@@H]1CC[C@@H](C)C[C@@H]1O | inactive | –
CC(=O)[O][Al][O]C(C)=O | – | 6.49 µM (active)

SMILES | outcome | AC50
CCCCCCCCCCCCCCCC(=O)O | – | 25.3 µM (active)
CC(=O)c1c(C)cc(C(C)(C)C)cc1C | – | 27.1 µM (active)
C=C(C)C(=O)O[C@H]1C[C@@H]2CC[C@@]1(C)C2(C)C | – | 26.5 µM (active)
CCCCCOC(=O)CCC | inactive | –
Nc1nc2ccc([N+](=O)[O-])cc2s1 | – | 19.8 µM (active)
CCCCCCCCCCCCCOS(=O)(=O)O | inactive | –
CCCCN | inactive | –
CC(C)=CCO | – | 47.2 µM (active)
NCCCCCCN | inactive | –
C=C(C)C(=O)Nc1ccc(Cl)c(Cl)c1 | – | 10.2 µM (active)
O=S(=O)(O)NC1CCCCC1 | inactive | –
CC(C)C(C)(C)C(C)(C)C(C)(C)S | – | 4.43 µM (active)
C=C(C)C1CCC(C)CC1O (centres undefined) | inactive | –
CC(C)[C@@H]1CC[C@@H](C)CC1=O | inactive | –
CCCCCC(CO)CCC (centres undefined) | inactive | –
O=c1[nH]c(=O)n([C@H]2CCCO2)cc1F | inactive | –

tested on: not listed separately; test: ATG_PPRE_CIS: Attagene CIS-FACTORIAL HepG2 Assay for human Peroxisome Proliferator-activated Response Element (PPRE) (AID 2282958); conditions: HepG2 PPRE cis-element reporter, Attagene transcription factor profiling; actives raise or lower the signal
In short: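 HepG2 cells are transiently transfected with multiplexed cis-promoter reporter units to report endogenous PPAR activity. After 24 h dosing, reporter mRNA is read by RT-PCR and capillary electrophoresis. Fitting is bidirectional against DMSO.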

SMILES | outcome | AC50
CCOC(=O)c1ccccc1OC | inactive | –
COc1ccc(O)cc1 | inactive | –
COc1cc(C=O)ccc1OC(=O)C(C)C | inactive | –
O=C[C@H](O)[C@H](O)[C@H](O)CO | inactive | –
CCCCOCCOCCOCCOCCO | inactive | –
OCCOc1cccc(OCCO)c1 | inactive | –
CCCCCCCCCCCCN(CCCCCCCCCCCC)CCCCCCCCCCCC | inactive | –
CC(=O)[O][Al][O]C(C)=O | inactive | –
CCCCCCCCCCCCCCCC(=O)OC[C@H](O)[C@H]1OC(=O)C(O)=C1O | inactive | –
C=C(C)C(=O)O[C@H]1C[C@@H]2CC[C@@]1(C)C2(C)C | – | 75.3 µM (active)
CCCCCOC(=O)CCC | inactive | –
Nc1nc2ccc([N+](=O)[O-])cc2s1 | – | 45.6 µM (active)
CCCCCCCCCCCCCOS(=O)(=O)O | – | 7.4 µM (active)
CCCCN | inactive | –
CC(C)=CCO | inactive | –
NCCCCCCN | inactive | –
CC(C)C(C)(C)C(C)(C)C(C)(C)S | inactive | –
CCCCCC(CO)CCC (centres undefined) | inactive | –
O=c1[nH]c(=O)n([C@H]2CCCO2)cc1F | inactive | –
